Measurements taken from PubChem BioAssay (NCATS).
Records with an inconclusive call do not appear. Activity calls are given as the source filed them. Calls come from the whole dose curve; as a rule, active = well fitted curve in the direction sought with a large enough effect; inconclusive = small, poorly fitted or top-dose-only effect, or another doubt; inactive = no such curve, though single readings can be large; an effect the other way counts as inactive or inconclusive.
% is set by controls: 0 for no effect and ±100 for the full control effect.

What follows are molecules tested against ATP-dependent 6-phosphofructokinase (Trypanosoma brucei brucei) (UniProt O15648) (assay: qHTS Assay to Find Inhibitors of T. brucei phosphofructokinase: hit validation (AID 492961;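 note: luminescence reports ADP formed as PFK phosphorylates fructose-6-phosphate with ATP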)). Settings: T. brucei PFK, ADP-Glo luminescence; series mostly up to 51.4 µM; activity change, negative = inhibition: at the top concentration.
Chain of ATP-dependent 6-phosphofructokinase (Trypanosoma brucei brucei) (O15648 whole entry, looked up): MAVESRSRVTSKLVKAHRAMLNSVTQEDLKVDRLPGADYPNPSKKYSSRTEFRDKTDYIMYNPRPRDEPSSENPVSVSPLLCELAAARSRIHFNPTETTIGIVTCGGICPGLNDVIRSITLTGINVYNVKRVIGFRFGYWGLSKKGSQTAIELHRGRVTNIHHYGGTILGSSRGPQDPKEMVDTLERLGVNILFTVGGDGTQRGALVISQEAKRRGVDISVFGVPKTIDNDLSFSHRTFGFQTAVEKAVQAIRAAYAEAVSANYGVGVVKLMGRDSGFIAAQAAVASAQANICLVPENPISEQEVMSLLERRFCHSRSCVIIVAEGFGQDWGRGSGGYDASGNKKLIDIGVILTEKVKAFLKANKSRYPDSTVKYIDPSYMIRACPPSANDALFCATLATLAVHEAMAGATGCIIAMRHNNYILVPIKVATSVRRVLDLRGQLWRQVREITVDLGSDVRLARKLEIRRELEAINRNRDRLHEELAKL
Procedure, shortened: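 PFK 1.25 nM, F6P 0.5 mM, ATP 0.1 mM, MgCl2 5 mM, 0.1 M TEA pH 8.0, Tween20 0.01%, BSA 0.1%; 45 min RT. ADP-Glo two-step detection, luminescence. qHTS titration; curve fitting with curve-class categorization.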
NCC(=O)CCC(=O)O was tested, and the “activity change, negative = inhibition” value was 8.94% (inactive). In the case of Nc1nc2c(ncn2CCC(CO)CO)c(=O)[nH]1, the “activity change, negative = inhibition” value is reported as -6.66% (inactive). In the case of COc1cc(C)c(Cc2cnc(N)nc2N)cc1OC, the “activity change, negative = inhibition” value is reported as 19.2% (inactive). For C[C@H](N)[C@H](O)c1cccc(O)c1, the “activity change, negative = inhibition” value was 3.63% [at 24.3 µM] (inactive).

These molecules were tested against Ubiquitin carboxyl-terminal hydrolase 1 (Homo sapiens) (UniProt O94782) (assay: Inhibitors of USP1/UAF1: Pilot qHTS (AID 504865; note: nearly all actives have a fitted effect of over 35% in size; note: potency is the fitted concentration of half-maximal effect;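 for activity change, negative = inhibition: rhodamine fluorescence freed from ubiquitin-rhodamine substrate followed over time; top concentration of the series differs between compounds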)). Settings: purified USP1/UAF1, Ub-rhodamine cleavage fluorescence; series mostly up to 114 µM; activity change, negative = inhibition: at the top concentration.
Chain of Ubiquitin carboxyl-terminal hydrolase 1 (Homo sapiens) (O94782 whole entry, looked up): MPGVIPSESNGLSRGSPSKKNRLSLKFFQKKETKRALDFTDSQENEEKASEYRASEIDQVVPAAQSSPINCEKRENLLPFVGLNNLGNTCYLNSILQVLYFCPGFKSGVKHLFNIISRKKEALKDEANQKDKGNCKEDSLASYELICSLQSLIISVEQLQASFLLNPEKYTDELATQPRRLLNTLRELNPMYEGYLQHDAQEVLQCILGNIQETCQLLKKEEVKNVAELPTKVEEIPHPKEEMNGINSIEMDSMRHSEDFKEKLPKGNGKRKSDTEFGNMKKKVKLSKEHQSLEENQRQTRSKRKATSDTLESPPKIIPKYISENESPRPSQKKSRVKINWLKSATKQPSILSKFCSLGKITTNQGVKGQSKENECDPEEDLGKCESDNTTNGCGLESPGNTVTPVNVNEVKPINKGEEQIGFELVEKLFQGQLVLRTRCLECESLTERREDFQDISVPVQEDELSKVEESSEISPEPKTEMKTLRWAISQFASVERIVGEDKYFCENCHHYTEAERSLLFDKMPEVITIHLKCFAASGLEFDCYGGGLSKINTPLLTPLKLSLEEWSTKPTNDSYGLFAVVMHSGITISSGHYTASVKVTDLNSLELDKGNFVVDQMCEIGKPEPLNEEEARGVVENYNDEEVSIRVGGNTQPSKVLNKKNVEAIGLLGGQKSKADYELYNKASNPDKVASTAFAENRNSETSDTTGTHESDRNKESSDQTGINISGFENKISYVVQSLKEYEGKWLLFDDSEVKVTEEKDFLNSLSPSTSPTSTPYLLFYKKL
Procedure, shortened: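 USP1/UAF1 complex (1nM) preincubated with compound 15 min at room temperature, then Ub-Rho substrate (150nM final) added. Fluorescence read kinetically at 480/540 nm, 6 reads every 60 seconds. Buffer: 50mM HEPES pH 7.8, 0.5mM EDTA, 0.1 mg/ml BSA, 1mM TCEP, 0.01% Tween-20.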
NCC(=O)CCC(=O)O was tested, and the “activity change, negative = inhibition” value was -5.93% (inactive). Nc1nc2c(ncn2CCC(CO)CO)c(=O)[nH]1 was tested, and the “activity change, negative = inhibition” value was -3.72% (inactive). With O=c1[nH]c(=O)c2[nH]c(=O)[nH]c2[nH]1 the “activity change, negative = inhibition” value was -8.67% (inactive). C[C@@H]1CN(c2c(F)c(F)c3c(=O)c(C(=O)O)cn(C4CC4)c3c2F)C[C@H](C)N1 was tested, and the “activity change, negative = inhibition” value was 0.956% (inactive). CCC(=O)c1ccc(O)cc1 was tested, and the “activity change, negative = inhibition” value was -2.83% (inactive). In the case of CC1(C)OC(=O)NC1=O, the Potency is reported as “inactive”. In the case of CN1CCOC(c2ccccc2)c2ccccc2C1 (centres undefined), the “activity change, negative = inhibition” value is reported as -9.94% (inactive). For CCn1cc(C(=O)O)c(=O)c2cnc(N3CCNCC3)nc21, the “activity change, negative = inhibition” value was 15% [at 54.9 µM] (inactive). COc1cc(C)c(Cc2cnc(N)nc2N)cc1OC was tested, and the “activity change, negative = inhibition” value was -0.146% (inactive). For COc1ccc2c(c1)C(=O)N(CCc1ccc(S(=O)(=O)NC(=O)NC3CCCCC3)cc1)C(=O)C2(C)C, the “activity change, negative = inhibition” value was -10.1% [at 54.9 µM] (inactive). In the case of Oc1ccc(C(O)CNCCCCCCNCC(O)c2ccc(O)c(O)c2)cc1O (centres undefined), the “activity change, negative = inhibition” value is reported as -0.266% (inactive). COc1cc(C(=O)N2CCOCC2)cc(OC)c1OC was tested, and the Potency was “inactive”. In the case of OCC(O)CN1CCN(c2ccccc2)CC1 (centres undefined), the “activity change, negative = inhibition” value is reported as -5.77% (inactive). In the case of C[C@H](N)[C@H](O)c1cccc(O)c1, the “activity change, negative = inhibition” value is reported as -0.841% [at 54.9 µM] (inactive). For Cc1ccc2nc(N)[nH]c(=O)c2c1Sc1ccncc1, the “activity change, negative = inhibition” value was -9.56% (inactive). With NC(=O)N/N=C/c1ccc([N+](=O)[O-])o1 the Potency was “inactive”. For CCCCOC(=O)c1ccc(O)cc1, the Potency was “inactive”. CCCCCCCCCCCCOS(=O)(=O)O was tested, and the Potency was 79.4 µM (active). Cc1ncc(COP(=O)(O)O)c(C=O)c1O was tested, and the “activity change, negative = inhibition” value was -9.6% (inactive). NCCNCCNCCN was tested, and the “activity change, negative = inhibition” value was 0.867% (inactive). With CC(O)CN(CCN(CC(C)O)CC(C)O)CC(C)O (centres undefined) the “activity change, negative = inhibition” value was -2.43% (inactive). N[C@@H](CSCCCO)C(=O)O was tested, and the “activity change, negative = inhibition” value was 1.88% (inactive). With CC(COc1ccccc1)NC(C)C(O)c1ccc(O)cc1 (centres undefined) the “activity change, negative = inhibition” value was -9.15% (inactive). In the case of Nc1ccc(S(=O)(=O)Nc2ccccc2)cc1, the “activity change, negative = inhibition” value is reported as -3.09% (inactive). For NC(CSCC(=O)O)C(=O)O (centres undefined), the “activity change, negative = inhibition” value was 4.15% (inactive). In the case of O=c1cc[nH]c(=S)[nH]1, the “activity change, negative = inhibition” value is reported as -3.05% (inactive). O=c1cc(CO)occ1O was tested, and the “activity change, negative = inhibition” value was -2.44% (inactive). In the case of CC12CCC(CC1)C(C)(C)O2, the “activity change, negative = inhibition” value is reported as -4.82% (inactive). In the case of CCOc1ccc2ccccc2c1C(=O)N[C@@H]1C(=O)N2[C@@H]1SC(C)(C)[C@@H]2C(=O)O, the “activity change, negative = inhibition” value is reported as 5.43% [at 54.9 µM] (inactive). With Cc1cccc(Nc2cc(Cl)nc(SCC(=O)O)n2)c1C the “activity change, negative = inhibition” value was -7.42% (inactive). In the case of CCOC(=O)c1ccc(O)cc1, the “activity change, negative = inhibition” value is reported as -4.19% (inactive). O=C(O)COc1nn(Cc2ccccc2)c2ccccc12 was tested, and the “activity change, negative = inhibition” value was -9.17% (inactive). With O=C1NC(=O)[C@@]2(CCOc3ccc(F)cc32)N1 the “activity change, negative = inhibition” value was -1.3% (inactive). With CC(=O)Oc1ccc(C2(c3ccc(OC(C)=O)cc3)C(=O)Nc3ccccc32)cc1 the Potency was “inactive”. With c1ccc(CN(CC2=NCCN2)c2ccccc2)cc1 the Potency was “inactive”.
